Assay outcomes (PubChem BioAssay)
Hits are enriched below; roughly 19% of the tested compounds scored in any of these assays.
Giardia killer – kills Giardia lamblia. Giardia lamblia trophozoite viability. activity change, % at 7.66 µM, hits read low. 340,000 tested, 0.15% active. AID 540267; in the data active = activity change below about -80%; inconclusive = between about -30% and that limit;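 note: parasites exposed to compound for two days anaerobically before the ATP read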
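Viability, read as ATP luminescence: trophozoites at 100 cells/well, compound added, 48 hrs anaerobic at 37 deg C, then 15-30 min room-temperature development before reading.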
ELG1 DNA repair – blocks ELG1-dependent DNA repair in HEK293T cells; HEK293T ELG1-luciferase reporter, luminescence, 16 h; DNA damage induced by 5-fluorouridine; Potency, µM (titrated, usually from 46.1 µM), hits mostly inhibitors; 330,000 tested, 2.3% active; note: nearly all actives have a fitted effect of over 55% in size
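HEK293T cells expressing luciferase-tagged ELG1 (2,000/well) received 5-Fluorouridine plus compound or DMSO for 16 hr at 37 °C. Luciferase was read by ONE-Glo luminescence after 30 min at room temperature.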
DT40 TDP1 CPT – DT40-hTDP1 cell growth loss with CPT. Potency, µM (top dose mostly 46.2 µM), most hits filed as inhibitors. chicken DT40 Tdp1-/-;hTDP1 cells + 20 nM CPT, ATP luminescence, 48 h. 420,000 tested, 12% active; note: nearly all actives have a fitted effect of over 55% in size
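Cell growth measured by CellTiter-Glo luminescence after a minimum 48 h, 37 C compound exposure with 20 nM CPT in Tdp1-knockout DT40 cells stably expressing hTDP1, seeded 400/well; qHTS titration format.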
DT40 TDP1 no CPT – qHTS for Inhibitors of human tyrosyl-DNA phosphodiesterase 1 (TDP1): qHTS in cells in absence of CPT; 420,000 tested, 15% active; DT40 Tdp1-/- hTDP1 cells, no CPT, ATP luminescence, 48 h; Potency, µM (series often up to 46.2 µM), hits mostly inhibitors; AID 686978, 2013; note: nearly all actives have a fitted effect of over 55% in size
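Growth kinetics read by CellTiter-Glo luminescence after ≥48 hr at 37 °C. Cells: DT40 Tdp1-/- stably carrying human TDP1, 400 per well, compound exposure in the absence of CPT (DMSO vehicle).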
TDP1 inh – TDP1 (human) enzyme inhibition; Q9NUW8; recombinant TDP1, AlphaScreen DNA substrate cleavage; Potency, µM (top dose mostly 130 µM), usual class: inhibitors; 350,000 tested, 0.28% active; note: nearly all actives have a fitted effect of over 40% in size
Target sequence (Q9NUW8 whole entry, looked up): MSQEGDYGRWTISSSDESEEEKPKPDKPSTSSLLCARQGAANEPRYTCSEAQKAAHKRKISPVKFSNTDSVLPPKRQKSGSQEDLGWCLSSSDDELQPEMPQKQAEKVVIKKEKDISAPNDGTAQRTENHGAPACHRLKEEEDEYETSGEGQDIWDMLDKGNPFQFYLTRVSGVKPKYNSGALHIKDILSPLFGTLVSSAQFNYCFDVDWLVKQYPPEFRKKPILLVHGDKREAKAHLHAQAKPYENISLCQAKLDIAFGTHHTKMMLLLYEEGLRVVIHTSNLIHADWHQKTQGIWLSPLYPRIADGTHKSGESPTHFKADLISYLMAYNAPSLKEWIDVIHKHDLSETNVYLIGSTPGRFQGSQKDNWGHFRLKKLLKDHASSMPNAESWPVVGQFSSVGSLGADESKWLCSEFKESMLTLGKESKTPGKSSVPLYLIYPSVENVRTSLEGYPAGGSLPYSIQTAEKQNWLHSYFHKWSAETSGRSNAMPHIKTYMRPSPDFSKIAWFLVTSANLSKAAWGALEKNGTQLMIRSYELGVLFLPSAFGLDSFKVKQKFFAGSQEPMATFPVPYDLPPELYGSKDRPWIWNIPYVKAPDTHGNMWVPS
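AlphaScreen read-out: signal falls as enzyme removes the 3' tyrosine-FITC from a 5'-biotinylated DNA oligo (15 nM, 5 min, RT). Enzyme was E. coli-made recombinant Tdp1 at 1 nM, exposed to compound for 15 min beforehand; beads 10 ug/ml, 10 min.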
IL1B secr inh – blocks inflammasome-driven IL-1 beta release; activity change, % at 57.5 µM; THP-1 LPS/ATP IL-1B secretion, AlphaLISA, 16 h; stronger effect = lower value; AID 743279; 360,000 tested, 4.7% active; in the data active = activity change below about -50%; inconclusive = mostly about -30% to -49%
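THP-1 cells pretreated 1 hr with compounds (up to 57.5 uM final), then stimulated with LPS (250 ng/mL final) plus ATP (1.25 mM final); secreted IL-1B measured by AlphaLISA after 16 hr, decreased signal indicating inhibition.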
Of the large screens only hits and unclear results are named; the others gave an inactive call; ! = repeats disagree. Unless noted, calls come from the whole dose curve; as a rule, active = well fitted curve in the direction sought with a large enough effect; inconclusive = small, poorly fitted or top-dose-only effect, or another doubt; inactive = no such curve, though single readings can be large; an effect the other way counts as inactive or inconclusive.

Cc1cc(C)nc(NS(=O)(=O)c2ccc(NC(=O)CN3C(=O)C4CC=CCC4C3=O)cc2)n1 (stereo not given)	ELG1 DNA repair inconclusive
O=C1CC(N2CCC(c3nc4ccccc4[nH]3)CC2)C(=O)N1c1ccccc1F (stereo not given)	DT40 TDP1 CPT 26µM, DT40 TDP1 no CPT inconclusive
O=C1CCc2cc(S(=O)(=O)Nc3cccc(-c4ccccc4)c3)ccc2N1	none (no result: Giardia killer, ELG1 DNA repair, DT40 TDP1 CPT, DT40 TDP1 no CPT, IL1B secr inh)
O=C(NCC(c1ccco1)N1CCCCC1)C(c1ccccc1)c1ccccc1 (stereo not given)	ELG1 DNA repair inconclusive, DT40 TDP1 CPT 16µM, DT40 TDP1 no CPT inconclusive, IL1B secr inh inconclusive
NS(=O)(=O)c1ccc(CCNC(=O)CNC(=O)c2ccc(Oc3ccccc3)cc2)cc1	none
CCOC(=O)CC1(NC(=O)c2cc(COc3cccc(OC)c3)on2)CCCCC1	ELG1 DNA repair inconclusive, DT40 TDP1 CPT 23µM, DT40 TDP1 no CPT 10µM
C=CCSc1ncnc2c1oc1nc3c(cc12)COC(C)(C)C3	DT40 TDP1 no CPT 18µM
Cc1ccc(C(=O)c2ccccc2C(=O)OCC(=O)N2CC(C)CC(C)C2)cc1 (stereo not given)	ELG1 DNA repair 18.3µM, DT40 TDP1 CPT inconclusive, DT40 TDP1 no CPT inconclusive, IL1B secr inh inconclusive
Cn1c(=O)oc2cc(S(=O)(=O)CCC(=O)N3CCN(c4ccccc4)CC3)ccc21	none
C=Cc1ccc(Cn2c(C(=O)O)c(CNCc3ccccc3)c3ccc(OC)cc32)cc1	DT40 TDP1 CPT inconclusive, DT40 TDP1 no CPT 15µM (no result: Giardia killer, ELG1 DNA repair, IL1B secr inh)
Cc1nnc(NC(=O)c2cccc(S(=O)(=O)N3CCN(C)CC3)c2)s1	none (no result: TDP1 inh)
Cc1cc2nccnc2cc1C	none (no result: ELG1 DNA repair, TDP1 inh)
CCOC(=O)c1c(-c2ccc(C)o2)csc1NC(=O)CN1CCOCC1	DT40 TDP1 CPT 16.4µM, DT40 TDP1 no CPT 16.4µM
Cc1ccc(C(=O)Nc2cccc(-c3nc(CNC(=O)c4cccc(C)c4C)c(C)o3)c2)s1	DT40 TDP1 CPT 23.1µM, DT40 TDP1 no CPT 20.6µM (no result: Giardia killer, ELG1 DNA repair, TDP1 inh, IL1B secr inh)
N#CC1=C(N)Oc2cc(N)ccc2C1c1cc(Br)cs1 (stereo not given)	DT40 TDP1 CPT inconclusive, DT40 TDP1 no CPT inconclusive, IL1B secr inh -66 (no result: TDP1 inh)
Cn1c(=O)c2c(nc(N3CCCCCC3)n2CC(O)COc2ccccc2)n(C)c1=O (stereo not given)	ELG1 DNA repair inconclusive, DT40 TDP1 CPT 23µM, DT40 TDP1 no CPT 18µM
CC(C)(C)c1ccc(CC(=O)N2CCC2(C)C(=O)NS(=O)(=O)c2cccc(F)c2)cc1 (stereo not given)	none (no result: Giardia killer, ELG1 DNA repair, TDP1 inh)
O=C(NCCc1ccccc1)c1cnn(-c2ccc(F)cc2)c1-n1cccc1	none (no result: Giardia killer, ELG1 DNA repair, DT40 TDP1 CPT, DT40 TDP1 no CPT, IL1B secr inh)
Cc1cccc(N2CCN(C(=O)C3CCN(S(=O)(=O)c4c(C)noc4/C=C/c4ccccc4F)CC3)CC2)c1C	DT40 TDP1 no CPT inconclusive (no result: Giardia killer, ELG1 DNA repair, IL1B secr inh)
Cc1cccc(NC(=S)NNC(=O)CCn2cc(C)cn2)c1	none
COc1ccc(-c2ccc3c(c2)S(=O)(=O)c2cccc(C(=O)NCCOc4ccccc4Cl)c2C3=O)cc1OC	DT40 TDP1 CPT 23µM, DT40 TDP1 no CPT 23µM, TDP1 inh 28µM
Cc1cccc(OCC(O)Cn2c(N3CCCCC3)nc3c2c(=O)n(C)c(=O)n3C)c1 (stereo not given)	ELG1 DNA repair inconclusive, DT40 TDP1 CPT inconclusive, DT40 TDP1 no CPT 16µM (no result: TDP1 inh)
CN(C)c1nc2cc3c(cc2cc1CN(CC1CCCO1)C(=O)/C=C/c1cccs1)OCO3 (stereo not given)	none (no result: Giardia killer, ELG1 DNA repair, TDP1 inh, IL1B secr inh)
CCCn1c(O)c(N=NC(=O)CNC(=O)c2cccnc2)c2ccccc21	none
C=CCC[C@@H](Cc1ccc(F)cc1)C(=O)OC[C@@H](NC(=O)[C@@H](CC=C)CC(=O)N[C@H](CO)Cc1ccccc1)C(C)(C)C	ELG1 DNA repair inconclusive, DT40 TDP1 CPT 23µM, DT40 TDP1 no CPT 16µM
Cc1c(C(=O)N2CCC(C)CC2)c(S(=O)(=O)Nc2ccc(OC(F)(F)F)cc2)c(C)n1C	DT40 TDP1 CPT inconclusive, DT40 TDP1 no CPT 16µM (no result: Giardia killer, ELG1 DNA repair, IL1B secr inh)
N#Cc1ccccc1NC(=O)C(=O)NCCc1csc2nc(-c3cccc(F)c3)nn12	none (no result: Giardia killer, ELG1 DNA repair, IL1B secr inh)
CC(=O)c1cccc(Nc2ncnc3c2cnn3-c2cccc(Cl)c2)c1	DT40 TDP1 CPT inconclusive, DT40 TDP1 no CPT inconclusive (no result: Giardia killer, ELG1 DNA repair, IL1B secr inh)
CCOC(=O)C(C)Sc1nc(-c2ccccc2)nc2ccccc12 (stereo not given)	DT40 TDP1 no CPT inconclusive
Cc1ccc(-c2csc(NC(=O)C3CC(=O)N(Cc4ccco4)C3)n2)cc1 (stereo not given)	DT40 TDP1 CPT inconclusive, DT40 TDP1 no CPT inconclusive, IL1B secr inh -64.7
O=C(CCn1nc(-c2ccc(Cl)cc2)ccc1=O)N1CCN(c2ccccc2)CC1	ELG1 DNA repair inconclusive, DT40 TDP1 CPT inconclusive, DT40 TDP1 no CPT inconclusive (no result: TDP1 inh)
CCCCN(Cc1cc2cc(C)ccc2[nH]c1=O)C(=O)c1cccc(Cl)c1	DT40 TDP1 CPT inconclusive, DT40 TDP1 no CPT inconclusive (no result: Giardia killer, ELG1 DNA repair, IL1B secr inh)
Cc1ccc2nc(N3CCC(C(=O)N4CCN(c5cccc(Cl)c5)CC4)CC3)[nH]c2c1	DT40 TDP1 CPT 13µM, DT40 TDP1 no CPT 8.2µM (no result: Giardia killer, ELG1 DNA repair, IL1B secr inh)
Nc1nc2ccccc2n1/N=C/c1ccc(Br)cc1	ELG1 DNA repair inconclusive, DT40 TDP1 CPT inconclusive, DT40 TDP1 no CPT 16µM
Cc1ccc(-c2csc(NC(=O)COC(=O)c3cccc(S(=O)(=O)N4CCOCC4)c3)n2)cc1	ELG1 DNA repair inconclusive
